According to PubChem BioAssay AID1159580 (chemical genetic matrix, 2015):
Where “and” joins values, the source holds several entries; their conditions need not be identical. Equal values may be shown once. The campaign covered roughly 5,500 compounds. About 2,000 (36%) were called active. About 18% were inconclusive and are not listed. Rule as the data show it: active = normalized growth mostly below about 0.91 (no sharp cut-off); inconclusive = no clear call, values can overlap the other calls; inactive = mostly above about 0.92. The list shows a part of the results.

Assay: chemical genetic growth profiling, strain panel (AID 1159580);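 also: tested at 20 µM; growth read once vehicle control cultures reached saturation at 30 °C; 1 = growth at the plate median or of vehicle wells; lower values mean less growth of the strain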
Details: S. cerevisiae deletion strains, growth OD

Measured: normalized growth

CN(C)CCc1c[nH]c2ccc(CS(=O)(=O)N3CCCC3)cc12
active: locus YDR159W, strain sac3, hits give low values 0.831
inactive: locus YAL013W, strain DEP1, hits give low values 0.991 | locus YAL021C, strain ccr4, hits give low values 0.991 | locus YAL026C, strain drs2, hits give low values 0.976 | locus YAL030W, strain snc1, hits give low values 1.01 | locus YBL061C, strain skt5, hits give low values 1.01 | locus YBR009C, strain hhf1, hits give low values 0.925 | locus YBR021W, strain FUR4, hits give low values 1 | locus YBR023C, strain chs3, hits give low values 0.997 | locus YBR171W, strain sec66, hits give low values 1 | locus YBR229C, strain ROT2, hits give low values 0.995 | locus YBR231C, strain swc5, hits give low values 0.993 | locus YBR279W, strain paf1, hits give low values 0.986 | locus YCL011C, strain gbp2, hits give low values 0.982 | locus YCL016C, strain dcc1, hits give low values 1.02 | locus YCL029C, strain bik1, hits give low values 0.981 | locus YCL069W, strain vba3, hits give low values 0.977 | locus YCR088W, strain abp1, hits give low values 0.986 | locus YDL005C, strain med2, hits give low values 1.01 | locus YDL035C, strain GPR1, hits give low values 1.01 | locus YDL040C, strain nat1, hits give low values 0.99 | locus YDL074C, strain BRE1, hits give low values 1.05 | locus YDL101C, strain DUN1, hits give low values 0.987 | locus YDL134C, strain PPH21, hits give low values 0.99 | locus YDL185W, strain tfp1, hits give low values 0.979 | locus YDL192W, strain arf1, hits give low values 0.991 | locus YDR001C, strain nth1, hits give low values 0.98 | locus YDR069C, strain doa4, hits give low values 0.992 | locus YDR101C, strain arx1, hits give low values 0.986 | locus YDR137W, strain rgp1, hits give low values 0.986 | locus YDR150W, strain NUM1, hits give low values 0.999 | locus YDR162C, strain NBP2, hits give low values 1.01 | locus YDR195W, strain ref2 0.937 | locus YDR297W, strain sur2, hits give low values 0.996 | locus YDR318W, strain mcm21, hits give low values 0.996 | locus YDR334W, strain swr1, hits give low values 0.949 | locus YDR335W, strain msn5, hits give low values 0.982 | locus YDR388W, hits give low values 0.988 | locus YDR392W, strain spt3, hits give low values 0.972 | locus YDR502C, strain sam2, hits give low values 0.989 | locus YEL003W, strain gim4, hits give low values 0.977 | locus YEL037C, strain rad23, hits give low values 0.976 | locus YEL061C, strain CIN8 (second series), hits give low values 0.958 | locus YEL061C, strain CIN8, hits give low values 1 | locus YER015W, strain faa2, hits give low values 0.993 | locus YER016W, strain bim1, hits give low values 1.05 | locus YER110C, hits give low values 0.99 | locus YER111C, strain swi4, hits give low values 0.998 | locus YER155C, strain BEM2 (second series), hits give low values 1.02 | locus YER155C, strain BEM2, hits give low values 1.02 | locus YER167W, strain BCK2, hits give low values 0.992 | locus YFR010W, strain ubp6, hits give low values 0.947 | locus YGL078C, strain dbp3, hits give low values 0.985 | locus YGL086W, strain mad1, hits give low values 0.988 | locus YGL167C, strain pmr1, hits give low values 0.983 | locus YGL173C, strain kem1, hits give low values 0.958 | locus YGL227W, strain vid30, hits give low values 0.966 | locus YGL240W, strain doc1, hits give low values 0.926 | locus YGL248W, strain PDE1, hits give low values 0.993 | locus YGL253W, strain hxk2, hits give low values 1 | locus YGR078C, strain PAC10, hits give low values 1.01 | locus YGR135W, strain pre9, hits give low values 0.999 | locus YGR229C, strain SMI1, hits give low values 1.01 | locus YGR252W, strain gcn5, hits give low values 1.03 | locus YHR013C, strain ard1, hits give low values 1.02 | locus YHR027C, strain rpn1, hits give low values 0.984 | locus YHR030C, strain SLT2, hits give low values 0.995 and 0.96 | locus YHR079C, strain IRE1 (second series), hits give low values 0.981 | locus YHR079C, strain IRE1, hits give low values 0.984 | locus YHR094C, strain hxt1, hits give low values 0.987 | locus YHR129C, strain ARP1, hits give low values 0.981 | locus YHR142W, strain chs7, hits give low values 0.976 | locus YHR200W, strain rpn10, hits give low values 0.991 | locus YIL066C, strain RNR3, hits give low values 0.998 | locus YIL073C, strain SPO22, hits give low values 0.999 | locus YIL125W, strain kgd1, hits give low values 0.994 | locus YIR030C, strain dcg1, hits give low values 0.983 | locus YJL092W, strain hpr5, hits give low values 0.99 | locus YJL095W, strain BCK1 (second series), hits give low values 0.991 | locus YJL095W, strain BCK1, hits give low values 0.984 and 0.977 | locus YJL115W, strain asf1, hits give low values 0.987 | locus YJL129C, strain trk1, hits give low values 0.994 | locus YJL134W, strain LCB3, hits give low values 0.991 | locus YJL154C, strain vps35, hits give low values 0.978 | locus YJL164C, strain tpk1, hits give low values 0.99 | locus YJL166W, strain qcr8, hits give low values 0.986 | locus YJL168C, strain set2, hits give low values 0.987 | locus YJL187C, strain SWE1 (second series), hits give low values 0.986 | locus YJL187C, strain SWE1, hits give low values 1.01 | locus YJR043C, strain POL32, hits give low values 0.994 | locus YJR066W, strain TOR1, hits give low values 0.925
